Compound activity as filed in PubChem BioAssay.
TGFb SMAD3 inh: inhibitors of TGF-b signaling. Potency, µM (series often up to 46.1 µM), without a hit: at the highest dose activity, negative = inhibition, most hits filed as inhibitors. 410,000 compounds, 1.2% hits. AID 588855. HepG2 CAGA-GFP TGF-b/SMAD3 reporter, GFP fluorescence, 18 h; TGF-beta stimulated, 500 pg/mL final; further: on the % scale 0 is the no-effect control and ±100 the full control effect; nearly all actives have a fitted effect of over 65% in size
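Read-out: total well GFP (ex488/em500-530) summed from mean per-cell fluorescence. Cells: HEPG2 CAGA-GFP, 1% FBS DMEM, 18 h at 37 degrees C with 500 pg/mL final TGF-beta. Unstimulated wells served as the full-inhibition control; stimulated DMSO wells = 0%.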
HepG2 tox: HepG2 cytotoxicity, counter-screen for TGF-b inhibitors; HepG2 CAGA-GFP viability, ATP luminescence, 18 h; Potency, µM (top dose mostly 46.1 µM), for inactives: at the top dose activity change, negative = cytotoxicity, actives largely listed as cytotoxic; 410,000 compounds, 0.76% hits
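HepG2 CAGA-GFP cells (1000/well, DMEM with 1% FBS) received compound, then TGF-beta at 500 pg/mL final, and were incubated 18 hours at 37 degrees C. Viability was read by CellTiter-Glo luminescence. Media-only wells were set as complete cell-killing and DMSO as no toxicity.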
Gal4-VP16 FLuc: inhibits Gal4-VP16 luciferase reporter, ROR gamma counter-screen. Drosophila S2 Gal4-VP16 UAS-luciferase, luminescence, 20 h. Potency, µM (highest dose often 53.6 µM), inactives show at the top dose activity, negative = inhibition, actives largely listed as inhibitors. 310,000 compounds, 3.5% hits. AID 2546;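 further: Gal4-VP16 expression switched on by copper sulfate through the metallothionein promoter; on the % scale 0 is the no-effect control and ±100 the full control effect; nearly all actives have a fitted effect of over 50% in size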
RORgamma inh: blocks mouse ROR gamma transcriptional activity; P51450; AID 2551; 310,000 compounds, 5.4% hits; Potency, µM (doses to about 53.6 µM), for the others: at the highest dose activity change, negative = inhibition, hits mostly inhibitors; Drosophila S2 Gal4-RORgamma UAS-luciferase reporter, 20 h; further: on the % scale 0 is the no-effect control and ±100 the full control effect; nearly all actives have a fitted effect of over 60% in size
Target sequence (P51450 whole entry, looked up, the tested form may be a part): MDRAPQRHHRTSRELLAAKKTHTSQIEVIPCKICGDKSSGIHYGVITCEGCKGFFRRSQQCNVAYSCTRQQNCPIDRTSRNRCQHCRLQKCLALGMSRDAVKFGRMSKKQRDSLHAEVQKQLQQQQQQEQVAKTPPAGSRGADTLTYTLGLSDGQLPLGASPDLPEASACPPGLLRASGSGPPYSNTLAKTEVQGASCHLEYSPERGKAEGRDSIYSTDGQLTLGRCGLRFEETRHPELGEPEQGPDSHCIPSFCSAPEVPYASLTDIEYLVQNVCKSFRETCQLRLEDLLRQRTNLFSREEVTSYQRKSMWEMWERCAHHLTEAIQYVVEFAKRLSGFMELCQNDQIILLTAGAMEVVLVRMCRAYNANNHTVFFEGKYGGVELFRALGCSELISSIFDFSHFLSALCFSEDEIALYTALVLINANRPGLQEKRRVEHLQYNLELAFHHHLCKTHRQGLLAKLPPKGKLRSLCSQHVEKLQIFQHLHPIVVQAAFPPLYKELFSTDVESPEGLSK
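Luminescence from a UAS-regulated Photinus luciferase reporter in stably transfected Drosophila Schneider cells is measured; decreased signal marks ROR gamma inhibition. Fusion expression is induced by 700 uM copper sulfate for 20 hr.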
ATXN2 expr inh: ATXN2 expression inhibition; HEK-293 ATXN2-luciferase reporter, luminescence, 24 h; Potency, µM (doses to about 57 µM), for inactives: at the highest dose activity change, negative = inhibition, actives largely listed as inhibitors; 360,000 compounds, 0.72% hits; further: on the % scale 0 is the no-effect control and ±100 the full control effect; nearly all actives have a fitted effect of over 55% in size
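ATXN2-luciferase reporter cells (luciferase flanked by upstream and downstream ATXN2 gene portions) were treated 24 h at 37 °C with compounds at up to 57 uM. SteadyGlo luminescence gave expression; GF-AFC fluorescence gave viability.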
ATXN viability: cell viability loss in ATXN counter-screen. 400,000 compounds, 0.49% hits. S2 cells (HEK-293 line with an ATXN2-luciferase reporter) viability, CellTiter-Fluor protease fluorescence, 24 h. AID 651635. Potency, µM (series often up to 56.7 µM), hits mostly cytotoxic; further: nearly all actives have a fitted effect of over 40% in size
Active calls of the source: *; i = inactive; u = inconclusive; x = no result shown; ! = a repeat was not active; [ ] = remark or other dose. In the library only some 6.3% were active in any assay of this set; here they are far more common. The call rests on the fitted dose curve; in most records, active means well fitted curve in the direction sought with a large enough effect; inconclusive means small, poorly fitted or top-dose-only effect, or another doubt; inactive means no such curve, though single readings can be large; an effect the other way counts as inactive or inconclusive. Potency means the concentration at half of the fitted maximal effect.

SMILES | TGFb SMAD3 inh | HepG2 tox | Gal4-VP16 FLuc | RORgamma inh | ATXN2 expr inh | ATXN viability
O=C(N/N=C/c1ccc([N+](=O)[O-])o1)C1CC1 | u | -89% | 4% | 7.9µM* | x | u
COc1ccc([N+](=O)[O-])cc1NC(=O)C(C)c1ccccc1 (configuration not stated) | -11% | 1% | -19% | 6% | -7% | i
COC1(OC)C=CC(=O)C=C1NC(=O)c1ccccc1OC(C)=O | 11µM* | -4% | x | x | 18µM* | 14µM*
Cc1ccc(C(=O)N/N=C/c2cn(Cc3ccccc3)c3ccccc23)cn1 | 1.6µM* | 0.56µM* | u | u | x | i
Cc1cc(C)c(S(=O)(=O)N/N=C/c2ccc([N+](=O)[O-])o2)c(C)c1 | -3% | -37% | 20µM* | u | -23% | i
Cc1ccc(C(=O)/C=C/c2ccc3c(c2)OCCO3)c(O)c1 | -27% | -1% | -23% | -32% | 64% | u
COC(=O)c1sc(C(=O)OC)c(C(=O)OC)c1C(=O)OC | 5% | -1% | -8% | -5% | -6% | i
COc1ccc(C2C(O)C(c3c[nH]c4ccccc34)=NN2C(=O)CCl)cc1 (configuration not stated) | 2.2µM* | 4µM* | 10µM* | 13µM* | 6.3µM* | 7.9µM*
O=c1c2cn[nH]c2nc(SCc2cc(=O)n3cc(Br)ccc3n2)n1-c1ccc(Br)cc1 | u | 0% | -9% | u | -30% | i
CC1CCC(C(C)C)C(OC(=O)COC(=O)c2ccc(N)cc2)C1 (configuration not stated) | u | -47% | 16µM* | 32% | -21% | i
Cc1ccc(CN2CCSc3ccc(C(=O)Nc4ccc(C)cc4)cc32)cc1 | -9% | -21% | x | x | 96% | i
CCC(C(=O)OCCN1CCOC(c2ccccc2)C1C)c1ccccc1 (configuration not stated) | x | x | x | x | -9% | i
COc1ccc(CN(C)C[C@@H]2OCCCC[C@H](C)Oc3ccc(NC(=O)Nc4ccc(F)cc4)cc3C(=O)N([C@H](C)CO)C[C@H]2C)cc1 | u | 25µM* | x | x | u | 18µM*
Cc1[nH]c2ccccc2c1C(=O)C(C)Sc1nc2ccccc2c(=O)n1Cc1cccnc1 (configuration not stated) | 9% | -2% | x | x | x | x
O=C(C[n+]1ccccc1)c1ccc(O)c(O)c1 | -1% | -22% | x | x | x | x
NC(=S)N/N=C/c1ccccc1OC(=O)/C=C/c1ccccc1 | 7.1µM* | 4µM* | 3.5µM* | 3.5µM* | 1.8µM* | u
Fc1cccc(/C=N/Nc2ccc3ccccc3n2)c1 | -4% | -16% | u | 7.1µM* | -24% | i
N#Cc1ccc(/C=C/C(=O)c2cccnc2)cc1 | u | -125% | u | 7.9µM* | x | x
Cc1cccc(C(=O)Oc2c(Br)cc(Br)cc2/C=N/NC(=O)c2ccncc2)c1 | -17% | -2% | 8% | -6% | -4% | i
CCCN(CCC)CC(O)Cn1cc(/C=C/C(=O)c2ccc(OCC)cc2)c2ccccc21 (configuration not stated) | u | 13µM* | x | x | u | x
CC(C)C[C@@H]1COc2cccc(N3CCC[C@H]3CO)c2S(=O)(=O)N1 | x | x | x | x | 10% | i
COc1ccc(-c2cn(-c3ccc(C)c(C)c3)c(=S)[nH]2)cc1OC | -6% | -25% | 13µM* | u | -10% | i
C/C=C1\COC(C(=O)NCc2ccccc2)(C(F)(F)F)C=C1C=C(C)C (configuration not stated) | 11µM*! | -15% | u | u | 6% | i
CN1C/C(=C/c2ccncc2)C(=O)/C(=C/c2ccncc2)C1 | 1% | -4% | 4µM* | 13µM* | 5% | i
CN1CCN(c2cc(-c3cccc(C(=O)O)c3)nc3ccnn23)CC1 | 1% | -5% | x | x | 14% | i
SMILES | TGFb SMAD3 inh | HepG2 tox | Gal4-VP16 FLuc | RORgamma inh | ATXN2 expr inh | ATXN viability
COc1cccc(N2CCN(C(=S)Nc3ccccc3)CC2)c1 | -2% | 5% | u | -13%[1.91 µM] | 1% | i
c1ccc(Nc2nc3ccccc3[nH]2)nc1 | u | -42% | u | 2µM* | 39% | i
O=C(NCCC1=CCCCC1)C1CCCN(S(=O)(=O)c2cccnc2)C1 (configuration not stated) | 2% | -8% | 5% | 28% | -9% | i
CC(C)(C)NS(=O)(=O)c1ccc(NC(=S)NC(=O)C2CCC2)cc1 | 0% | -22% | -16% | 18µM* | -7% | i
CCOC(=O)c1ccc(N2C(=O)c3[nH]nc(-c4ccc(OCC)cc4)c3C2c2cccs2)cc1 (configuration not stated) | u | -20% | x | x | u | u
COc1cc(C=O)ccc1OS(=O)(=O)c1ccc(NC(C)=O)cc1 | -5% | 5% | 25µM* | -43% | 1% | i
Cc1ccc(CNC(=O)CSc2nc3ccccc3nc2Cc2ccc(C)cc2)cc1 | 2% | -10% | x | x | 0% | u
O=C(Oc1ccc(Cl)c2cccnc12)c1cccc([N+](=O)[O-])c1 | 14µM* | -56% | 1.6µM* | 1.1µM* | -16% | i
COC(=O)c1ccc(NC(=S)NC2CC3CCC2C3)cc1 (configuration not stated) | u | -13% | u | 11µM* | 30% | i
Cc1ccc(N(C)S(=O)(=O)c2ccc(-c3coc(C)n3)cc2)cc1 | 18% | 6% | x | x | -6% | i
CCn1c(=NC(=O)c2ccc(S(=O)(=O)N3CCCCC3)cc2)sc2cccc(OC)c21 | 2% | -5% | x | x | -13% | i
CCCCOC(=O)c1c(C)oc2ccc(NS(=O)(=O)c3ccc4c5c(cccc35)C(=O)N4)cc12 | 14µM* | -18% | -2% | 25% | u | i
CCOC(=O)Cc1cc(=O)n2[nH]c(-c3ccc(C)cc3)cc2n1 | 2% | -15% | -3% | -1% | 17% | i
CC(=NNC(=S)Nc1ccccc1)c1ccccn1 | u | -38% | x | x | x | u
O=C(CCC(=O)Nc1ccc(Br)cc1)N/N=C/c1cc([N+](=O)[O-])ccc1O | 5% | 5% | -23% | -34% | u | i
CC(/C=N/n1c(-c2ccc(Cl)cc2)n[nH]c1=S)=C\c1ccco1 | -20% | -7% | 4µM* | 3.2µM* | -9% | i
